Reference: article PMC13494018
A number with no mark means an inactive call. No rule for the calls is given here.

B1: design_601_c3fd07b4-2f34-4ad8-bd4e-2749faf628eb_877_dldesign_0_cycle1_af2pred (protein)
chain: NEKAKEALKENKEAAELARKLAKEGIAPEEAARLAQKLQETAAVMKMADKVPKETLEEAIKEGKKAAEEVKKLAKA
B2: design_601_c3fd07b4-2f34-4ad8-bd4e-2749faf628eb_503_dldesign_0_cycle1_af2pred (protein)
chain: AEKAIGNAHAYKNILKSEAEWSKKLPLEERKKRLKELVEEIAKIAAEAGEEVAEKFRKEAEAFAEEALKKQEEE
B3: design_601_c3fd07b4-2f34-4ad8-bd4e-2749faf628eb_1384_dldesign_0_cycle1_af2pred (protein)
chain: SKIELLKKAAEYVEEAAKLAKEGGRVSDVIKLLQKAYELAKKAGDEETAKLIKEAAFAVPDPEKAYKLLKEAAERLKEKAKKLE
B4: design_601_c3fd07b4-2f34-4ad8-bd4e-2749faf628eb_821_dldesign_0_cycle1_af2pred (protein)
chain: EAAAAAAAGEEARRLTRKRLERAEEAEKTKSPLQAANAWLAASEFARHAAEALAKNYPSATETIAELRALAEEAEAKAKELL
B5: design_601_c3fd07b4-2f34-4ad8-bd4e-2749faf628eb_419_dldesign_0_cycle1_af2pred (protein)
chain: GKEELLKKAKKAMEETKKAIKEGKKLIKEGASKEELEKAAEELRKKAKEVRELGKELPELKPEAAKVAQEAYETAAELDVEAKKK
B6: design_601_c3fd07b4-2f34-4ad8-bd4e-2749faf628eb_592_dldesign_0_cycle1_af2pred (protein)
chain: SSADILREYRRALQEATKAAAAADPANKEEILKEGAKAREEVVDAFSESDELGKKTAEEQLAKIKARKKAAE
B7: design_601_c3fd07b4-2f34-4ad8-bd4e-2749faf628eb_731_dldesign_0_cycle1_af2pred (protein)
chain: AEAKKELTEEVFEALEYRNEIERKDPELGKKARELLRKAFEEGRKLIKADPEEGTKKAAEIVKKVREEIKKLAE
B8: design_601_c3fd07b4-2f34-4ad8-bd4e-2749faf628eb_648_dldesign_0_cycle1_af2pred (protein)
chain: GTEEALERVRRGAERARRLLDEARKYGADKEKVDALTKEADEALAAAEENPEKAPEYLKRIAEISAEAAELRAEAFAKK
B9: design_601_c3fd07b4-2f34-4ad8-bd4e-2749faf628eb_83_dldesign_0_cycle1_af2pred (protein)
chain: NEEAKKAYEKAKKVIEKVLKLAKENPELAEAEEQAKKALEKAEEGLKKGDVGLTESALTRAEHLLEVAEAKIAA
B10: design_601_c3fd07b4-2f34-4ad8-bd4e-2749faf628eb_257_dldesign_0_cycle1_af2pred (protein)
chain: VELAKEMKKLIAEAARAAKEDPKKAAKLLKEAAKKAKEIGEIAEPAAKLLEEAAKLLEEGPEKAPEAATLLSEARAEANYVIKSLEL
B11: design_601_c3fd07b4-2f34-4ad8-bd4e-2749faf628eb_190_dldesign_0_cycle1_af2pred (protein)
chain: SMEGQELKDKAVDALGDAHLLKIKGKEIDPEIVKIAEKAEEAAKKALKLIKEGNLEEAKEELEKAEELVKKAKELLKKKE
B12: design_601_c3fd07b4-2f34-4ad8-bd4e-2749faf628eb_461_dldesign_0_cycle1_af2pred (protein)
chain: SAEEEAKKLLEEVKKAMSAANFAMAEDLEEGEKAWEEAKKKAKELLEKAEKLNKEEAKKVKEAVEKGEKTYKRIKKDHEEAEKRAKER
B13: design_601_c3fd07b4-2f34-4ad8-bd4e-2749faf628eb_1122_dldesign_0_cycle1_af2pred (protein)
chain: MEEEKIRKRQAELLKEEAEKEMAAAKASTDAAEAANLGLFARQLYRSAAKIDKENKEEYLKLAEKAEEETKAIVAAKKAA
B14: design_601_c3fd07b4-2f34-4ad8-bd4e-2749faf628eb_475_dldesign_0_cycle1_af2pred (protein)
chain: DEFTEKAKEFAEEVKKKSKELVAKAEAGDAETAKEKRKEAVKLLSEAFSLSVKAKKESKEAYEYMKEAEEIASDAVIKISEIEKKKAA
B15: design_601_c3fd07b4-2f34-4ad8-bd4e-2749faf628eb_334_dldesign_0_cycle1_af2pred (protein)
chain: DPASEEAKKLADKMRTAQRLFKQAGLALKEGKRDVDAVAEGYALAKEADPEFAEALEEALKKSVGEEKGTALIEEAKALAKAKAAA
B16: design_601_c3fd07b4-2f34-4ad8-bd4e-2749faf628eb_72_dldesign_0_cycle1_af2pred (protein)
chain: AAAAAAKKAEADATQLDLIAKSTEAIKDKVSPETVADVFAPAAAAYEKAAKLWSGNPAKAAEFKAKAKEMKAKYEKAKKEAE
B17: design_600_24101276-ad9d-4944-b73e-53bb160363ad_2443_dldesign_0_cycle1_af2pred (protein)
chain: VEEAEKRAKRLKEEAEKAAKELAKEGGEEKAKELLEKAKEAAEKFLEAAKKGDGKAAADYLSEARGYIAELRIEAKKLK
B18: design_601_c3fd07b4-2f34-4ad8-bd4e-2749faf628eb_587_dldesign_0_cycle1_af2pred (protein)
chain: NEEKAKTALSEGNAYYRMALDAVKIGVKKEDVLALIDEAEKYFEKAAELYKDNPEKAKKIKELGKEKTEEARKALEEA
B19: design_601_c3fd07b4-2f34-4ad8-bd4e-2749faf628eb_352_dldesign_0_cycle1_af2pred (protein)
chain: AKEDQEASSEMMRYLTKAGKLAKEIGEEEYEKALKEREKVLELSVEDPKKGLEAAKEVLKEYEEKYKKAEEEKKA

Target: VTCN1, Q7Z7D3
Sequence (Q7Z7D3 whole entry): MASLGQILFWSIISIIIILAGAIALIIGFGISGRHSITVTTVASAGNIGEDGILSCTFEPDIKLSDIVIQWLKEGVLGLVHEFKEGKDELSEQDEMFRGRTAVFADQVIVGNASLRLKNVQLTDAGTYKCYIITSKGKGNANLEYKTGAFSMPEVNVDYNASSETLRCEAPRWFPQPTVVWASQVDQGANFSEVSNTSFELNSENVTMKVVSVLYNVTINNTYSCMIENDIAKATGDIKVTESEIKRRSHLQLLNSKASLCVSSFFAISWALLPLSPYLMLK

Binder | binding in a display sort
B1 | not found
B2 | not found
B3 | not found
B4 | not found
B5 | not found
B6 | not found
B7 | not found
B8 | not found
B9 | not found
B10 | not found
B11 | not found
B12 | not found
B13 | not found
B14 | not found
B15 | not found
B16 | not found
B17 | not found
B18 | not found
B19 | not found
